These results are taken from PubChem BioAssay AID1446 (The Scripps Research Institute Molecular Screening Center, 2008).

Screen size: about 220,000 compounds; about 2,400 (1.1%) were called active.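 How the source made its calls: active means inhibition above the campaign mean plus 3 SD over all tested compounds (cut at about 24% in these data); inactive means the rest.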 The sample as a whole holds a higher share of actives than the screen did.

The test can be described thus: reduced viability of JAK2V617F-dependent Ba/F3 cells, primary screen, JAK2V617F inhibitor project, cell-based, Ba/F3 EpoR-JAK2V617F, luminescence (AID 1446).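 Further: cytokine-independent growth of Ba/F3 cells driven by EpoR plus mutant JAK2; 0% = DMSO-treated cells and 100% = JAK inhibitor I control.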 The conditions noted are these: ATP luminescence, at 5.6 µM, hits give high values.
For orientation: inhibition means the drop in the measured response relative to a control, in per cent. On to `Cc1cccc(NC(=S)NC(=O)c2ccc(Br)o2)c1`, for which the inhibition was 1.21% (inactive).

In the case of `CCOC(=O)C(C)n1nc(-c2ccccc2)c2ccccc2c1=O` (configuration not stated), the inhibition is -1.31% (inactive). Regarding `COc1ccc(Cc2cc(-c3ccc(F)cc3)n[nH]c2=O)cc1`, the inhibition is 1.71% (inactive).

Consider `N/C(=N\OC(=O)Nc1ccccc1)c1ccno1`, for which the inhibition was 4.88% (inactive).

As for `CCCCCCn1c(CN2CCCCC2)nc2c1c(=O)n(C)c(=O)n2C`, the inhibition was -2.26% (inactive).

`COCCCNC(=O)/C=C/c1ccc(OCc2c(F)cccc2Cl)cc1`: the inhibition was -4.39% (inactive). On to `Cc1ccc(Oc2ccc(N)cc2)cc1`, for which the inhibition is 0.92% (inactive). With `O=c1oc2ccccc2cc1-c1csc(Nc2ccc(O)cc2)n1`, the inhibition was 70.4% (active). Take `CC(C)c1nc2ccc(C(=O)O)cc2[nH]1`: the inhibition is -2.92% (inactive). Take `O=C(NCC1CCCO1)c1ccccc1-c1nc(-c2ccccc2Cl)no1` (configuration not stated): the inhibition was 4.19% (inactive). In the case of `CC(=O)c1ccc(N2CCN(S(=O)(=O)c3c(C)[nH]c(=O)[nH]c3=O)CC2)cc1` it was 2% (inactive). On to `Nc1nc(SC23CC4CC(CC(C4)C2)C3)ns1`, for which the inhibition was -4.14% (inactive). Consider `Cc1ccc(NC(=O)CC(=O)Nc2ccc(C)cc2)cc1`, for which the inhibition is -3.42% (inactive). Consider `CC[C@H]1CN2CCc3cc(OC)c(OC)cc3[C@@H]2C[C@@H]1C[C@H]1NCCc2cc(OC)c(OC)cc21`, for which the inhibition is 101% (active).

For `C=CCc1cccc2cc(C(=O)Nc3ccc(NC(C)=O)cc3)c(=O)oc12`, the inhibition was -0.67% (inactive). On to `CCCCN1C(=O)CCC(C(=O)O)C1c1ccc(OC)cc1` (configuration not stated), for which the inhibition was -6.4% (inactive). For `CC(=O)c1ccc(NC(=O)CSC(=S)N2CCCC2)cc1`, the inhibition was -0.78% (inactive). As for `CCOC(=O)NC(=O)/C(C#N)=C\c1ccccc1`, the inhibition was 1.65% (inactive). On to `Cc1ccccc1-c1nc(C#N)c(NCc2ccco2)o1`, for which the inhibition is 0.66% (inactive). For `Cc1oc2c(c1C(=O)N1CCOCC1)C(=O)c1ccccc1C2=O`, the inhibition was 3.99% (inactive). With `O=[N+]([O-])c1ccc2nc(-c3ccccn3)[nH]c2c1`, the inhibition is 2.31% (inactive). In the case of `CCOc1cccc(-n2nnnc2-c2ccc(OC)cc2)c1` it was 62.5% (active); in that of `Cc1cc(Oc2ccccc2)nc(N2CCOCC2)n1`, 1.31% (inactive); in that of `COc1cc(C=O)ccc1Oc1nnnn1-c1ccccc1`, 1.87% (inactive). The result for `COc1ccccc1NC1=NC(c2ccc(Cl)cc2)N=C(N)N1` (configuration not stated) reads 84.9% (active); that for `COc1ccc(Nc2cc(Cl)ccc2C(=O)O)cn1`, -1.48% (inactive); that for `Cc1ccc(Nc2c3c(nc4ccccc24)CCC3)cc1`, 4.72% (inactive). Consider `CC(NC(=O)C(=O)Nc1nccs1)c1ccccc1` (configuration not stated), for which the inhibition is -0.5% (inactive). As for `CC1CCCN(S(=O)(=O)c2ccc(C(=O)Nc3nnc(-c4ccncc4)o3)cc2)C1` (configuration not stated), the inhibition was -1.33% (inactive).

In the case of `C/C(=N\NC(=O)C(N)=O)c1ccc2c(c1)OCCO2`, the inhibition was 1.44% (inactive). Regarding `O=[N+]([O-])C(=c1ccc2c(c1)N1C3=C(CCCC3)CC3CCCCC31N=2)[N+](=O)[O-]` (configuration not stated), the inhibition is -3.46% (inactive). In the case of `COc1ccc(/C=N/OCC(=O)N(Cc2ccccc2)c2ccccc2C(=O)O)cc1`, the inhibition is -2.1% (inactive).

In the case of `Cc1cc2oc(C(=O)Nc3c(C)n(C)n(-c4ccccc4)c3=O)c(C)c2cc1Cl`, the inhibition was -1.25% (inactive).

Consider `O=C(NC1CCCCC1)c1cc(C2CC2)on1`, for which the inhibition was -4.7% (inactive). With `COc1ccc(C)cc1Nc1nc(-c2c(C)[nH]c3ccccc23)cs1`, the inhibition was -2.69% (inactive). Consider `Cc1ccc(NC(=S)N(CCCN2CCC(C)CC2)Cc2ccco2)cc1`, for which the inhibition is 25.4% (active). As to `C=CCOC(=O)C1=C(C)NC(SCC(=O)OCC)=C(C#N)C1c1ccc(C)cc1` (configuration not stated), the inhibition is -0.33% (inactive). `COc1ccccc1Nc1nc(N)nc(CN(C)C2CCCCC2)n1`: the inhibition is -3.54% (inactive). As for `COc1cccc(NC(=O)CC2C(=O)NCCN2C(=S)Nc2ccc(F)cc2)c1` (configuration not stated), the inhibition was 3.64% (inactive).

In the case of `CN(Cc1ccc2nsnc2c1)Cc1nc(Cc2cccc(F)c2)no1`, the inhibition was 47.5% (active).

With `Cc1ccc(S(=O)(=O)N(C)C)cc1NC(=O)c1ccccc1Br`, the inhibition was 2.86% (inactive). As for `CC(NC(=O)c1cccc2ccccc12)c1ccc2c(c1)CCCC2` (configuration not stated), the inhibition was 64.5% (active).

`COc1ccc(Nc2nc(-c3ccccc3)cs2)cc1`: the inhibition is 1.67% (inactive). As to `CCc1nnc(NC(=O)CSc2nnnn2-c2cccc(C(C)=O)c2)s1`, the inhibition was -3.92% (inactive).

As for `CCCOc1ccccc1C1CC(=O)Nc2cc3c(cc21)OCO3` (configuration not stated), the inhibition is 74.4% (active). With `Cc1nc(/N=C(\N)NC(=O)NC2CCCCC2)nc2ccccc12`, the inhibition was 2.92% (inactive). As for `Cn1nc(C(F)(F)F)cc1-c1ccc(/C=C(\C#N)C(=O)c2cccc(C(F)(F)F)c2)s1`, the inhibition was -2.61% (inactive). Turning to `COc1ccc(CS(=O)/C(Cl)=C(/Cl)C(=O)Nc2ccc(OC)nc2)cc1` (configuration not stated), the inhibition is 101% (active). The result for `CN(CC(=O)Nc1cccc(F)c1)CC(=O)Nc1cccc([N+](=O)[O-])c1` reads 1.69% (inactive).

In the case of `O=C(c1ccc(=O)oc1)N1CCC(C(O)(c2ccccc2)c2ccccc2)CC1`, the inhibition is 2.85% (inactive). On to `O=c1oc2ccccc2cc1-c1cn(-c2ccccc2)c(=S)[nH]1`, for which the inhibition is 35.7% (active). As for `CN(NC(=O)c1ccccc1)c1nc2ccccc2nc1C(F)(F)F`, the inhibition is -2.71% (inactive). On to `CCn1c2ccccc2c2cc(CC(N)=O)ccc21`, for which the inhibition was 2.78% (inactive). Turning to `COc1cc(OC)c(C(=O)NC2CCCCCC2)cc1OC`, the inhibition is 99.6% (active). Take `CN(Cc1ccccc1)Cc1ccccc1F`: the inhibition was 3.28% (inactive). With `CCCCCN(C(=O)NC(=O)Nc1cccc(C)c1C)S(C)(=O)=O`, the inhibition is 1.95% (inactive).

Turning to `COc1ccc(C(=O)NC(=S)Nc2ccc(N3CCCC3)cc2)cc1OC`, the inhibition was -0.26% (inactive).

As for `COCCCNC(=O)C1CCN(c2ccc(N3CCOCC3)nn2)CC1`, the inhibition is -2.04% (inactive). As to `CC(CNS(=O)(=O)c1ccc(Br)cc1)CN(C)C` (configuration not stated), the inhibition was -1.94% (inactive). As to `CCc1cc(C(=O)c2ccc(OC)cc2)c(NC(=O)CN2CCN(C)CC2)s1`, the inhibition is -1.89% (inactive). For the compound `CCNc1nc(-c2cc3ccccc3o2)cs1`, the inhibition was -1.02% (inactive). On to `CCCn1c(NC(=O)C23CC4CC(CC(O)(C4)C2)C3)nc2ccccc21`, for which the inhibition was 53% (active). For `Cc1ccc(NC(=O)CN(C)Cc2ccc(F)cc2)c([N+](=O)[O-])c1`, the inhibition was -2.86% (inactive). Regarding `CC1=NOC(=O)/C1=C\c1ccccc1`, the inhibition is -4.85% (inactive).

Turning to `Cc1nc2ccc(C(=O)O)cc2[nH]1`, the inhibition was -7.6% (inactive). `Cc1nc2c(ncn2-c2ccccc2)c(=O)n1NC(=O)CN1CCCC1`: the inhibition was -1.07% (inactive).

Consider `COc1ccc(-c2cc(C(F)(F)F)nc(SCC(=O)Nc3ccc4c(c3)OCO4)n2)cc1OC`, for which the inhibition is 2.59% (inactive).

As to `COc1ccc(C2CC(=O)Nc3cc(C)c(C)cc32)c(OC)c1OC` (configuration not stated), the inhibition was 0.14% (inactive). On to `Cc1nn(-c2ccccc2)c(NC(=O)c2cccs2)c(-c2ccc(Cl)cc2)c1=O`, for which the inhibition is -2.34% (inactive). In the case of `NNC(=O)c1oc2nc(-c3ccccc3)cc(-c3ccco3)c2c1N`, the inhibition is -4.49% (inactive). As to `COc1ccc(/C=C2/SC(=O)N(CCCCCC(=O)Nc3ccccc3C(=O)O)C2=S)cc1`, the inhibition was -2.34% (inactive). With `COc1ccc(Cc2nnc(N/N=C/c3ccccc3O)[nH]c2=O)cc1OC`, the inhibition is 24.2% (active).

Turning to `O=c1cc(-c2ccccc2)[nH]c2cc(F)ccc12`, the inhibition was 70.7% (active). Regarding `COc1ccc2nc(Nc3nc(-c4ccncc4)cs3)sc2c1`, the inhibition is 3.58% (inactive). On to `Cc1ccccc1NC(=O)CN1C(=O)N/C(=C\c2cccn2-c2cccc(C(=O)O)c2)C1=O`, for which the inhibition is 0.8% (inactive). In the case of `Cn1c(SCC(=O)Nc2ccc(Cl)cc2)nc(O)cc1=O` it was -1.33% (inactive); in that of `CC(C)(C)C(=O)OCc1nc(-c2ccc(O)c(O)c2)cs1`, 83.4% (active); in that of `CCOC(=O)C(=Cc1ccccc1OC)C(=O)OCC`, -2.52% (inactive).

For `Cn1cccc1-c1nc2ccccc2n1C`, the inhibition was 3.85% (inactive). Regarding `CN(Cc1cccnc1)C(=O)c1cc(COc2ccc3ncccc3c2)on1`, the inhibition was 54.2% (active). As to `COc1ccc(-c2csc(Cc3nc(O)cs3)n2)cc1`, the inhibition is -2.27% (inactive).

In the case of `Cc1ccc(OCC(=O)N/N=C\c2ccco2)c(C)c1`, the inhibition was -7.98% (inactive). The result for `Cn1c(-c2ccccc2)c[n+]2c1CCCCC2` reads -3.91% (inactive); that for `COc1ccc(C(=O)Nc2ccc(F)cc2F)cc1`, -3.55% (inactive). On to `Fc1ccc2[nH]c3c(N4CCN(Cc5ccc6c(c5)OCO6)CC4)ncnc3c2c1`, for which the inhibition was 37.1% (active).

For the compound `CC(=O)Nc1ccc(C(=O)/C=C/c2ccc[nH]2)cc1`, the inhibition was 0.42% (inactive). `N#C/C=C\Oc1ccc(Cl)cc1N`: the inhibition was 28% (active). For the compound `COc1ccc(Cl)cc1C(=O)NCC#N`, the inhibition is -0.27% (inactive).

As to `CCOC(=O)c1ccc(NC(=O)Cn2cnc3cc(C)c(C)cc32)cc1`, the inhibition is 47.2% (active). `Oc1ccc2ccccc2c1C=Nc1ccccc1`: the inhibition was 0.08% (inactive). On to `COc1ccc2c(c1OC)C(=O)OC2c1c(O)nc(SC)n(-c2ccccc2)c1=O` (configuration not stated), for which the inhibition was -4.02% (inactive).

Regarding `S=c1[nH]c2ccccc2c2ccccc12`, the inhibition is -1.73% (inactive). Take `CCOC(=O)c1cnc(Nc2nc3ccccc3o2)nc1CSC(=S)N1CCCCC1`: the inhibition was -2.9% (inactive). The result for `CCN(CC)S(=O)(=O)c1ccc(N(C)Cc2cccc(OC)c2OC)nc1` reads 1.34% (inactive); that for `COc1ccccc1CNC(=O)CNC(=O)c1cn(-c2ccccc2OC)c(=O)c2ccccc12`, -3.01% (inactive); that for `O=C(Nc1cccc([N+](=O)[O-])c1)Nc1ccc(Cl)cn1`, -2.62% (inactive). In the case of `COc1ccc(/C=C/CN2CCCC(C(=O)c3cc(F)ccc3F)C2)cc1` (configuration not stated), the inhibition was 0% (inactive).
